An excerpt weighted towards active compounds, which were near 7.3% of everything screened.
Rab9 prom act = activators of Rab9 promoter; Huh7 Rab9 promoter-luciferase reporter, luminescence, 24 h; Potency, µM (titrated, usually from 9.22 µM), for the others: top-dose activation, negative = inhibition, hits mostly activators; 2.8% of 320,000 active; note: % of control where 0% means no effect; nearly all actives have a fitted effect of over 60% in size
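Cells were plated at 1500 per well in reduced-serum medium with 10% FBS and left 2 h. Compound in DMSO was then added for 24 h at 37 °C. Reporter signal was read by luminescence after 10 min with luciferase detection reagent.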
KinaseGlo FLuc = Kinase-Glo luciferase inhibition (counter-screen) | 0.28% of 200,000 active | Potency, µM (series often up to 38.3 µM), for inactives: at the highest dose activity change, negative = inhibition, usual class: inhibitors | Kinase-Glo luciferase, ATP luminescence, 8 min | AID 1379 | Q27757; note: % is set by controls: 0 for no effect and ±100 for the full control effect; nearly all actives have a fitted effect of over 60% in size
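Recombinant Kinase-Glo luciferase, 10 uM ATP (linear range), luciferin; imidazole pH 7.2 / KCl / MgCl2 / Tween / BSA buffer; 8 min RT; luminescence.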
ELG1 genotox = genotoxicity induction in ELG1-luciferase HEK293T cells; HEK293T ELG1-luciferase reporter, luminescence, 16 h; Potency, µM (doses to about 46 µM), inactives show top-dose activity change, positive = activation, actives largely listed as activators; 1.3% of 330,000 active; note: % of control where 0% means no effect; nearly all actives have a fitted effect of over 60% in size
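DMSO vehicle served as control against compound-treated ELG1-luciferase HEK293T cells; exposure lasted 16 hr at 37 °C and 5% CO2, followed by ONE-Glo luminescence detection after 30 min.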
FLuc counter = counter-screen for miR-21 project: firefly luciferase inhibitors or activators; purified FLuc, Km substrates, luminescence inhibition; Potency, µM (titrated, usually from 57.5 µM), for inactives: top-dose activity change, negative = inhibition, most hits filed as inhibitors; 6.9% of 360,000 active; AID 588342;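 note: plate controls were vehicle for no effect and reference inhibitor for full effect; nearly all actives have a fitted effect of over 55% in size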
Target sequence (P08659 whole entry, looked up): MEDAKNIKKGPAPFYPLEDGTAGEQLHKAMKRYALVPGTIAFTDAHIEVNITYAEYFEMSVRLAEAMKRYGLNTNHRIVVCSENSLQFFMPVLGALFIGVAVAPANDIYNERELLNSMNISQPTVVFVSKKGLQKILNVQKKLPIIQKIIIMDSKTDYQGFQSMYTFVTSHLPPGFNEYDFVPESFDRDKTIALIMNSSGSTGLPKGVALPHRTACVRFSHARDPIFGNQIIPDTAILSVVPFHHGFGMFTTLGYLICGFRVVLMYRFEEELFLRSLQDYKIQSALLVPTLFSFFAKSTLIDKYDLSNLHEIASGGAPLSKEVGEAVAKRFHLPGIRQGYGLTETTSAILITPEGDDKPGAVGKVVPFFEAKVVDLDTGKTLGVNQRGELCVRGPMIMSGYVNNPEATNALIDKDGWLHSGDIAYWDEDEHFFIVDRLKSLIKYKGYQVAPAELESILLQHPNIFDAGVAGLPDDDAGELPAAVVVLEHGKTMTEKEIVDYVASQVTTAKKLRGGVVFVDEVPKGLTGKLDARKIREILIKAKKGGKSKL
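Purified P. pyralis luciferase (10nM final) with 10uM D-luciferin and 10uM ATP (Km levels) in 50mM Tris acetate pH 7.5, 10mM Mg acetate, 0.01% Tween-20, 0.05% BSA; qHTS 6-point titration, ~60 µM downward; luminescence read.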
SMN2 splice enh = SMN2 splice variant enhancement; HEK293 SMN2-luciferase splicing reporter, luminescence, 30-36 h; Potency, µM (highest dose often 46.1 µM), inactives show at the highest dose activity change, positive = activation, hits mostly activators; 2.8% of 210,000 active; note: % of control where 0% means no effect; nearly all actives have a fitted effect of over 55% in size
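qHTS luciferase splicing reporter: luminescence rises when SMN2 exon 7 is included in transfected HEK293 cells. Compound exposure lasted 30-36 h at 37C, with 4.5 mM final sodium butyrate as control, followed by a ONE-Glo read.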
NPC1 prom act = activators of NPC1 promoter. Potency, µM (top dose mostly 9.22 µM), without a hit: at the highest dose activation, usual class: activators. 2.4% of 320,000 active. Huh7 NPC1 promoter luciferase reporter, 24 h. AID 485313; note: % of control where 0% means no effect; nearly all actives have a fitted effect of over 60% in size
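NPC1 promoter–luciferase Huh7 cells; 24 h compound; luminescence.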
Active calls of the source: *; ? = inconclusive; . = no result given; [ ] = dose if it differs, or a comment. Calls come from the whole dose curve; as a rule, active = well fitted curve in the direction sought with a large enough effect; inconclusive = small, poorly fitted or top-dose-only effect, or another doubt; inactive = no such curve, though single readings can be large; an effect the other way counts as inactive or inconclusive. Potency is the fitted concentration of half-maximal effect.

SMILES | Rab9 prom act | KinaseGlo FLuc | ELG1 genotox | FLuc counter | SMN2 splice enh | NPC1 prom act
COc1ccc(OC)c(NC(=O)c2cn(C)c(=O)c3cc(OC)c(OC)cc23)c1 | -6% | -2% | -2% | -3% | ? | 0%
COc1ccccc1-c1cc(C(=O)NCc2cccs2)no1 | -5% | -2% | 6% | 19µM* | -3% | 13%
COc1ccc(NC(=O)c2ccc(OCC3CCCO3)cc2)cc1OC (configuration not stated) | 17% | . | 10% | 15µM* | . | -1%
CCOC(=O)c1ccc(N2C(=O)c3[nH]nc(-c4ccc(C)cc4)c3C2c2cccc(F)c2)cc1 (configuration not stated) | . | . | . | -7% | -52% | .
C=CCOc1ccc(/C=N/Nc2ccccn2)cc1OC | ? | -8% | ? | 5.4µM* | 11µM* | 3.5µM*
Cc1ccc(OCc2csc(N)n2)cc1 | 4µM* | -4% | ? | 24µM* | 13µM* | ?
CCOC(=O)c1[nH]c2ccc(C)cc2c1N | 2.5µM* | -10% | ? | 5.4µM* | 11µM* | 2.2µM*
CN1C(=O)/C(=C/C=C2\SCCN2C)SC1=S | 3.2µM* | -17% | ? | 1.9µM* | 2.5µM* | 2.5µM*
CCn1c(CNC(=O)COc2ccc(C(C)C)cc2)nnc1SCC(=O)Nc1cc(F)ccc1C | 0% | -1% | -8% | -17% | -25% | -2%
COc1ccc2nc(N3CCCCC3)c(/C=C3\SC(=S)NC3=O)cc2c1 | -1% | . | -5% | 17µM* | . | -3%
O=C(Nc1ccc2c(c1)OCCO2)c1cc2sccc2n1Cc1ccc(F)cc1 | 28% | 0% | -1% | ? | -30% | 13%
CC1CCN(C(=O)COC(=O)c2cccc(NS(=O)(=O)c3ccccc3)c2)CC1 | -4% | . | 1% | 17µM* | . | 1%
O=C(Nc1ncccc1O)c1ccc2c(c1)OCCO2 | 2.5µM* | . | 21µM* | 15µM* | . | 3.5µM*
CC(=O)c1cccc(N(C(=O)Cn2nnc3ccccc32)C(C(=O)NCc2ccccc2)c2ccc(F)cc2)c1 (configuration not stated) | . | . | . | -6% | -5% | .
COC(=O)c1sccc1-c1ccc(/C=N/OC(=O)c2cccs2)o1 | 10% | . | 4% | 5.4µM* | . | 2%
O=C(COc1ccccc1[N+](=O)[O-])Nc1ccc2c(c1)OCO2 | 2.2µM* | -2% | 9.2µM* | 4.8µM* | 13µM* | 2.5µM*
CC(=O)NC(=S)Nc1ccc(-c2nc3ccc(C)cc3s2)cc1 | 0.45µM* | -5% | ? | 2.1µM* | 13µM* | 0.45µM*
CC(C)C(=O)N/N=C/c1ccc(OCc2ccccc2)cc1 | 1% | -1% | 4% | -14% | -6% | 2%
CC(C)COC(=O)/C(C#N)=C\c1ccc(-c2ccccc2Cl)o1 | . | . | . | ? | -2% | .
COC(=O)c1ccc(NC(=O)CSc2nc(=O)[nH]c3c2CCCC3)cc1 | . | . | . | 1% | . | .
Cc1ccc(/C=c2/sc3n(c2=O)CCCN=3)o1 | 2.8µM* | -9% | ? | 15µM* | 13µM* | ?
CC(OC(=O)c1c2c(nc3ccccc13)/C(=C\c1ccc3c(c1)OCO3)CCC2)C(=O)Nc1ccc(S(N)(=O)=O)cc1 (configuration not stated) | 0% | 0% | -1% | ? | -14% | -15%
COc1ccc(C)cc1NC(=O)c1ccc2c(Cl)c3c(nc2c1)CCC3 | . | . | . | 1.7µM* | -10% | .
CC1(c2ccc3noc(-c4ccc(F)cc4)c3c2)OCCO1 | -2% | 13% | -1% | ? | -72% | 1%
COc1ccccc1-n1cc(C(=O)NCC(=O)N2CCN(c3ccccn3)CC2)c2ccccc2c1=O | 17% | . | 12% | 3.4µM* | . | 16%
SMILES | Rab9 prom act | KinaseGlo FLuc | ELG1 genotox | FLuc counter | SMN2 splice enh | NPC1 prom act
Cc1ccc(NC(=O)c2cc3c(=O)n(Cc4cccnc4)ccc3nc2C)cc1F | . | . | . | -11% | . | .
N#Cc1ccsc1NC(=O)c1ccc(Cl)c([N+](=O)[O-])c1 | 9% | . | -1% | 6µM* | . | -2%
CCOC(=O)N1CCN(C(=O)CSCc2ccccc2)CC1 | ? | -2% | 17% | ? | 11µM* | ?
COc1ccc(CNC(=O)c2c(C)nc3ccccn23)cc1 | -2% | -2% | -7% | 1% | -66% | -1%
COc1cc(/C=N/N=C(\N)c2nonc2N)cc(OC)c1O | 1% | . | ? | 9.5µM* | . | -1%
Cc1nn(-c2cccc(Cl)c2)c(Cl)c1/C=N/NC(=O)c1cccs1 | 17% | . | ? | 0% | . | 4%
COCCCNC(=O)CCC(=O)Nc1ccc2nc(N3CCOCC3)cc(C)c2c1 | ? | 5% | 7% | ? | ? | 2%
Cc1cc(C(=O)CSc2nnnn2C)c(C)n1C1CC1 | 2.8µM* | -2% | ? | ? | 10µM* | ?
CCOc1cc(C(=O)N(Cc2nc(-c3ccc(C)cc3)no2)C(C)C)cc(OCC)c1OCC | . | . | . | -11% | 1% | .
CCN(CC)CCNC(=O)c1sc2nc(C)cc(C)c2c1-n1cccc1 | . | . | . | -6% | . | .
COc1ccc(C(=O)Nc2cc(C)on2)cc1OC | 2% | . | 16% | -6% | . | -3%
O=C1CC(c2ccc3c(c2)OCO3)Sc2nc3ccccc3n21 (configuration not stated) | 18% | -19% | ? | 1.5µM* | ? | 4µM*
O=C1C2=C(Nc3ccccc3SC2c2ccc(C(F)(F)F)cc2)c2ccccc21 (configuration not stated) | . | . | . | 3% | -74% | .
O=C(Nc1ccc(SC(F)F)cc1)c1ccc2nccnc2c1 | 23% | 0% | 0% | 11µM* | -6% | ?
Cc1nnc(N2CCN(c3ccc(Cl)cc3)CC2)c2c1nnn2Cc1ccc(F)cc1 | . | . | . | 0% | 1% | .
CCc1cccc(C)c1NC(=O)C(NS(=O)(=O)c1ccc2c(c1)CCC(=O)N2)c1ccccc1 (configuration not stated) | . | . | . | -2% | 0% | .
N#C/C(=N/Nc1ccc([N+](=O)[O-])cc1)C(=N)N1CCCCC1 | 0.56µM* | -6% | ? | 9.5µM* | 3.2µM* | 1µM*
CN(C)/C=N/c1nc(-c2ccc3c(c2)OCO3)cs1 | 3.5µM* | ? | ? | 17µM* | 14µM* | 4µM*
Cc1ccc(C)c(Cn2c(-c3cccs3)nc3ccccc32)c1 | . | . | . | -11% | -12% | .
Cc1ccc(-c2cc3nc(C)cc(C)n3n2)cc1 | 1.8µM* | -4% | 5.2µM* | 2.7µM* | 13µM* | 3.5µM*
CCOc1ccc(N=C2NC(=O)S/C2=C\c2ccc(N(C)C)cc2)cc1 | ? | -3% | ? | 12µM* | 11µM* | 4.5µM*
CCCC1=NN(c2ccc([N+](=O)[O-])cc2)C(=O)/C1=C/N(C)C | 1% | -2% | 13% | 11µM* | 28% | 18%
COc1ccc(NC(=O)COC(=O)Cc2ccc(-c3ccccc3)cc2)c(OC)c1 | 1% | 0% | 1% | 13µM* | 4% | -6%
COc1ccc(-c2csc3nc(C)nc(N4CCCCC4)c23)cc1OC | 1% | 1% | -8% | -18% | -22% | -2%
Cc1ccc2c(c1)sc[n+]2Cc1ccccc1 | 4% | -3% | ? | 5.4µM* | 11% | 26%
CCCCOC(=O)c1ccc(Nc2ncnc3c2cnn3-c2cccc(C)c2)cc1 | . | . | . | -7% | . | .
O=C(NC(=S)Nc1ccc(CN2CCOCC2)cc1)c1ccc(-c2cccc(Cl)c2)o1 | -15% | . | -16% | ? | . | -3%
